This is part of a sample that, as a whole, favours compounds with a hit. Of some 83,000 tested, about 20% had one in any assay.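 Treatment: one concentration, 48 hours, 96-well format. Scoring: percent growth, with anything below 10 considered active.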 Values without a mark were called inactive. Activity calls are given as the source filed them.

The assay relates to HL-60(TB) leukemia. The experiment in a line: NCI-60 one-dose screen, 48 h (100 = growth as untreated, 0 = no growth, -100 = all killed). Particulars: 10 µM unless noted.
Regarding `CCC(c1cccc(O)c1)C(CC)c1cccc(O)c1` (stereo not given), the growth was 20.7%. The result for `Cc1n(Cc2ccc3ccccc3c2)c2ccccc2[n+]1Cc1ccc2ccccc2c1` reads -60.3% (active); that for `CC(=O)OCCOc1cc(Cl)c(Cl)cc1Cl`, 77.3%. With `C#C[C@]1(O)CC[C@H]2[C@@H]3CC=C4c5sc(Nc6cc(F)ccc6F)nc5CC[C@]4(C)[C@H]3CC[C@@]21C`, the growth is -1.19% (active).

Consider `CC1=C(Cl)C(=O)c2cc(C)ccc2C1=O`, for which the growth is 117%. In the case of `CCN(CC)CCCNc1nccc2ccc(Cl)cc12`, the growth was 99.4%. The result for `COc1ccc(/C=N/C2=C(C#N)C(c3ccc(N(C)C)cc3)c3ccc4ccccc4c3O2)cc1` (stereo not given) reads 19.6%; that for `COC(=O)[C@H](C)NC(=O)c1ccc(NC(=O)c2[nH]c(C)c(Cl)c2Cl)c(OCCN)c1`, 95.2%. Take `Nc1ccc(NC(=O)c2ccccc2)c2c1C(=O)c1ccccc1C2=O`: the growth was 135%.

For the molecule `O=C(Nc1cccc(Cn2c(=O)[nH]c3ccc(Oc4ncccn4)cc3c2=O)c1)c1cc(Cl)cc(Cl)c1`, the growth is 98.5%. As for `COc1cc2c(cc1-c1c(C)noc1C)ncc1nc(C3CCC(F)(F)CC3)n([C@H](C)COC(F)F)c12`, the growth is 23.5%. For the molecule `O=C(Nc1nc2c(C(F)(F)F)cccc2s1)c1cc(Cl)ccc1O`, the growth is -38.8% (active). In the case of `c1ccc2c(c1)oc1cc3sccc3nc12`, the growth was 103%. Regarding `c1ccc(Cn2nc3c(c2-c2ccccc2)-c2oncc2CC3)cc1`, the growth is 92.2%. For `O=C(Cc1n[nH]c(=O)c2ccccc12)OCc1c(Cl)cccc1Cl`, the growth is 33.7%.

Source of the values: PubChem BioAssay (NCI).
